Hit rate of the full screen: of about 300,000 compounds, about 5,200 (1.7%) were called active. The full list was thinned out, with actives kept by preference. Values without a mark were called inactive.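 Rule for the calls: active = mean replicate activation of at least 50% with a set share of replicates each reaching 50%; inconclusive = only one of those two conditions met; inactive = mean below 50% and too few replicates reaching it.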

A short description of this experiment: HSF-1 response element luciferase induction – NIH3T3-HGL cells, MG132 stress, luminescence, single point, primary screen (AID 504408).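 Note: 0% = median of the neutral control wells and 100% = twice that signal.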 Conditions: NIH3T3-HGL HSF-1 luciferase reporter, MG132, 8 h; at 9 µM; hits give high values; 100% = twice DMSO control signal. (In a reporter assay the amount or activity of a reporter protein is the signal.)
Consider `O=C(NCCN1CCOCC1)c1ccc2c(c1)N(Cc1ccc(Cl)cc1)CCS2`, for which the activation is 16.5%. With `Cc1cc2nc3n(c2cc1C)CC1CC(C(=O)NCCC(C)C)N(C)C31` (stereo not drawn) the figure was 11.4%; with `CC(=O)Nc1ccc(C(=O)Nc2cccc(S(=O)(=O)NC3=NCCC3)c2)cc1`, -9.72%. Consider `COc1ccc(S(=O)(=O)N2CCC(C(=O)N3CCc4ccccc4C3)CC2)cc1OC`, for which the activation is -2.14%. For `COc1ccc(CC(=O)OC(C)C(=O)Nc2ccc(S(N)(=O)=O)cc2)cc1` (stereo not drawn) the value was -0.48%; for `CCCC(=O)N(CCN1CCOCC1)c1nc2ccc(OCC)cc2s1`, 5.04%; for `Cn1nc(C(F)(F)F)cc1C(=O)O`, 15.5%. Consider `O=C(c1ccncc1)N1CCN(c2ccc3ccccc3n2)CC1`, for which the activation was -4.23%. In the case of `Cc1ccc(N2CC(C(=O)N3CCC4(CC3)CC(=O)c3ccccc3O4)CC2=O)cc1C` (stereo not drawn), the activation is -2.34%. With `CCCCN(C1CCS(=O)(=O)C1)S(=O)(=O)c1ccc(C(C)C)cc1` (stereo not drawn) the figure was 0.442%; with `COc1ccc(-c2csc3nc(-c4ccccc4F)oc(=O)c23)cc1OC`, 164% (active). Consider `O=C(CSc1nnc(-c2ccccc2O)o1)NC1CCCCC1`, for which the activation is -7.41%.

As for `COc1ccc(C(=O)n2nc(C)c(Br)c2C)cc1OC`, the activation is 6.57%. With `Cc1nnc(N/N=C/c2cccs2)[nH]c1=O` the figure was -4.02%.

For the compound `CCOc1ccc(NC(=O)CSc2nc3ccccc3c(=O)n2Cc2cccs2)cc1`, the activation is -10.7%. With `COc1ccccc1C(=O)Nc1ccc(NC(=O)c2ccco2)c(C)c1` the figure was -0.874%; with `O=S(=O)(NCCCc1ccccc1)c1ccc(Br)cc1`, 11.6%; with `CCN(CC(=O)Nc1c(F)cccc1F)C(=O)CN1c2cccc3cccc(c23)S1(=O)=O`, -9.4%. For `Clc1ccc(-c2ncc3ccccn23)c(Cl)c1` the value was 69.3% (active); for `COc1ccc(NS(=O)(=O)c2ccc(NC(=S)NC(=O)/C=C/c3ccc(C)cc3)cc2)nn1`, -3.51%.

`O=C(Nc1ccccc1)c1nnsc1S(=O)(=O)c1ccc(Cl)cc1`: the activation is 79.4% (active). Regarding `Cc1ccc(NC(=S)NCCc2ccc(Cl)cc2)c(C)c1`, the activation is 21.9%. With `CCCn1c(C)cc(/C=C(\C#N)C(=O)OCC(=O)N(C)c2c(N)n(Cc3ccccc3)c(=O)[nH]c2=O)c1C` the figure was -4.32%. With `COC(=O)c1c(C)oc2ccc(N(C(=O)Oc3ccccc3)S(=O)(=O)c3ccccc3)cc12` the figure was 74.4% (active); with `CCOC(=O)N1CCN(C(=O)CSc2nc(=O)n3cccc(C)c3n2)CC1`, -0.428%; with `O=S(=O)(Nc1ccc(O)c2ccccc12)c1ccc(OC(F)(F)F)cc1`, -68.7%.

In the case of `Cc1cc(=O)oc2c(C)c(OCC(=O)NCCc3ccc(S(N)(=O)=O)cc3)ccc12`, the activation was -4.95%.

Take `CCOC(=O)C1=C(c2ccccc2)NC(=S)NC1c1ccc(Cl)cc1` (stereo not drawn): the activation is 63.5% (active).

Values taken from PubChem BioAssay AID504408 (Broad Institute, 2011).
